# Laboratory results reported in ChEMBL document CHEMBL4808148, “HDAC6 screening dataset using tau-based substrate in an enzymatic assay yields selective inhibitors and activators” (2021).
# The campaign covered roughly 5,600 compounds. About 390 (7%) showed an effect of 50% or more. This is one part of a sample in which strong results are shown more often than they occur. Positions of bridges follow the written chain, without caps; N, C: chain ends. Non-standard residues stand in square brackets, D forms with d. Residues, ends and D or L forms follow the SMILES beside them. hArg = N=C(N)NCCCC[C@H](N)C(=O)O; Mpa = O=C(O)CCS
# Biological target: T1, Protein deacetylase HDAC6 (Homo sapiens) (UniProt Q9UBN7)
# T1 sequence (whole entry): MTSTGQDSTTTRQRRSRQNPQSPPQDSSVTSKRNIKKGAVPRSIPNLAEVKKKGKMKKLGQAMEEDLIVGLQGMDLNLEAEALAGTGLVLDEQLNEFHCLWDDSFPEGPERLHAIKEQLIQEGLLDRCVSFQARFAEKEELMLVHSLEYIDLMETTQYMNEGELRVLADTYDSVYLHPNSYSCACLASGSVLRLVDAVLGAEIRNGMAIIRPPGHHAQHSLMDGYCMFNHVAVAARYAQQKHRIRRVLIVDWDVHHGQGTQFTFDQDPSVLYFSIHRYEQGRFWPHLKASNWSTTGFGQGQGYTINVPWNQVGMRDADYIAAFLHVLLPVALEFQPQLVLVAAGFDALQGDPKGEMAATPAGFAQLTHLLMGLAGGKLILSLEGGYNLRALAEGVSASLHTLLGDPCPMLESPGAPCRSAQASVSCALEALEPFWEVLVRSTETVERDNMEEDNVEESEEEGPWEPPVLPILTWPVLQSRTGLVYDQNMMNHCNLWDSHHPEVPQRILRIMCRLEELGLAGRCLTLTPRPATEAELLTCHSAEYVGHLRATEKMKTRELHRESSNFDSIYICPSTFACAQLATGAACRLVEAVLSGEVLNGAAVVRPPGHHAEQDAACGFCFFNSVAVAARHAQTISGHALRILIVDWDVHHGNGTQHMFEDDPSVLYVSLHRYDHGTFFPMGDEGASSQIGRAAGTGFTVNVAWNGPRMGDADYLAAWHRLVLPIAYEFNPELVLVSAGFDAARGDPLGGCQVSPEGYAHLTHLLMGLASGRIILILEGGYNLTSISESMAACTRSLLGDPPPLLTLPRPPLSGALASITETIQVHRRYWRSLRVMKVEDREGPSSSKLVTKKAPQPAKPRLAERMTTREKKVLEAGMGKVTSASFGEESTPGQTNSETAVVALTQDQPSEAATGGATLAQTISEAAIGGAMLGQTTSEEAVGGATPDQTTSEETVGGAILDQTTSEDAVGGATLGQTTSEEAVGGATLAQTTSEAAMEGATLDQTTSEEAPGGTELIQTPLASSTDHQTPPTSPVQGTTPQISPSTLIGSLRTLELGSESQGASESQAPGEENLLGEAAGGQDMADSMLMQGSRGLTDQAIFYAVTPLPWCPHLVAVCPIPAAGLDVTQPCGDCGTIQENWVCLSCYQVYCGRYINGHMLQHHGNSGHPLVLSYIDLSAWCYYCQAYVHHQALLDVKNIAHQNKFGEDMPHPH
# Conditions: at 10 µM
row,SMILES,inhibition [%]
1,CCN1CCN(Cc2ccc(Nc3ncc(F)c(-c4cc(F)c5nc(C)n(C(C)C)c5c4)n3)nc2)CC1,-7.99
2,CSc1ccc(OCc2ncc([N+](=O)[O-])n2C)cc1,57.1
3,CC1(c2ccccc2)OC(C(=O)O)=CC1=O (configuration not stated),-2.75
4,CN(CCCN1c2ccccc2CCc2ccccc21)CC(=O)c1ccc(Cl)cc1,35.1
5,CCCCCC(O)c1cccc(OCc2ccc3ccccc3n2)c1 (configuration not stated),70.6
6,CC(C)COc1ccc(CNC(=O)N(Cc2ccc(F)cc2)C2CCN(C)CC2)cc1,-8.99
7,OC[C@H]1O[C@@H](Oc2cc3c(O)cc(O)cc3[o+]c2-c2ccc(O)c(O)c2)[C@H](O)[C@@H](O)[C@@H]1O,27.8
8,Cc1ccc(NC(=O)c2cccc(N(C)C)c2)cc1NC(=O)c1ccc(O)cc1,80.4
9,CC(=O)OCC(=O)[C@@]1(O)[C@@H](C)C[C@H]2[C@@H]3CCC4=CC(=O)C=C[C@]4(C)[C@@]3(F)[C@@H](O)C[C@@]21C,8.96
10,CC(=O)OCC(=O)NCCCOc1cccc(CN2CCCCC2)c1,14.5
11,Nc1ncc(Cc2ccc(Br)cc2)s1,12.3
12,CC[C@@]1(O)C(=O)OCc2c1cc1n(c2=O)Cc2cc3c([N+](=O)[O-])cccc3nc2-1,11.9
13,Cc1cc(C)c(/C=C2\C(=O)Nc3ccccc32)[nH]1,88.8
14,Clc1ccc2nsnc2c1NC1=NCCN1,-9.25
15,CN1C(CSCC(F)(F)F)Nc2cc(Cl)c(S(N)(=O)=O)cc2S1(=O)=O (configuration not stated),11.5
16,Nc1nc2c(c(N3CCNCC3)n1)CCC1=C2[C@@H]2CCCC[C@@H]2O1,-3.26
17,CC(C)NC(=O)COc1cccc(-c2nc(Nc3ccc4[nH]ncc4c3)c3ccccc3n2)c1,4.77
18,N[C@H]1C[C@@H]1c1ccc(-c2cccc(O)c2)cc1,77.4
19,COc1cccc(-c2ccc(NC(=O)C3=C(C(=O)O)CCC3)c(F)c2)c1,43.2
20,OC[C@H]1O[C@@H]2O[C@H]3[C@H](O)[C@@H](O)[C@@H](O[C@H]4[C@H](O)[C@@H](O)[C@@H](O[C@H]5[C@H](O)[C@@H](O)[C@@H](O[C@H]6[C@H](O)[C@@H](O)[C@@H](O[C@H]7[C@H](O)[C@@H](O)[C@@H](O[C@H]8[C@H](O)[C@@H](O)[C@@H](O[C@H]1[C@H](O)[C@H]2O)O[C@@H]8CO)O[C@@H]7CO)O[C@@H]6CO)O[C@@H]5CO)O[C@@H]4CO)O[C@@H]3CO,-4.02
21,CC[C@H](CO)Nc1nc(NCc2ccc(-c3ccccn3)cc2)c2ncn(C(C)C)c2n1,22.9
22,O=C(Nc1ccc(O)cc1)c1ccccc1O,85.3
23,N=C(N)NCCCC[C@@H]1NC(=O)CCSSC[C@@H](C(N)=O)NC(=O)[C@@H]2CCCN2C(=O)[C@H](Cc2c[nH]c3ccccc23)NC(=O)[C@H](CC(=O)O)NC(=O)CNC1=O ([Mpa][hArg]GDWPC-NH2; disulfide 1-7),6.3
24,NC(C(=O)O)c1cc(O)cc(O)c1 (configuration not stated),9.39
25,O=c1c(-c2ccc(O)cc2)coc2cc(O)cc(O)c12,112

row,SMILES,inhibition [%]
1,Clc1ccc2c(c1)N=C(N1CCNCC1)c1ccccc1N2,0.45
2,CN(C)C(=O)n1nnnc1Cc1ccc(-c2ccccc2)cc1,26.8
3,Cc1nn(C)c2c1C(c1ccc(C(F)(F)F)cc1)C(C#N)=C(N)O2 (configuration not stated),27.3
4,CC1=C(/C=C/C(C)=C/C=C/C(C)=C/C=C/C=C(C)/C=C/C=C(C)/C=C/C2=C(C)C(=O)[C@@H](O)CC2(C)C)C(C)(C)C[C@H](O)C1=O,10.4
5,O=C(Nc1cccnc1)c1cc(-c2ccnc(F)c2)ccc1OCc1ccccc1,9.93
6,CCN(CC)c1ccc(/C=N/NC(=O)c2ccc(O)cc2)cc1,80
7,O=c1[nH]c2cc(C(F)(F)F)c(N3CCOCC3)cc2n(CP(=O)(O)O)c1=O,1.79
8,CC1(C)CC(=O)C(C2C3=C(CC(C)(C)CC3=O)Oc3ccccc32)C(=O)C1 (configuration not stated),-3.93
9,C=CCNc1nc(NCC=C)nc(N2CCN(C(c3ccc(F)cc3)c3ccc(F)cc3)CC2)n1,-4.35
10,CCCCCCCCCCCCCCCC(=O)N[C@@H](CCC(=O)NCCCC[C@H](NC(=O)[C@H](C)NC(=O)[C@H](C)NC(=O)[C@H](CCC(N)=O)NC(=O)CNC(=O)[C@H](CCC(=O)O)NC(=O)[C@H](CC(C)C)NC(=O)[C@H](Cc1ccc(O)cc1)NC(=O)[C@H](CO)NC(=O)[C@H](CO)NC(=O)[C@@H](NC(=O)[C@H](CC(=O)O)NC(=O)[C@H](CO)NC(=O)[C@@H](NC(=O)[C@H](Cc1ccccc1)NC(=O)[C@@H](NC(=O)CNC(=O)[C@H](CCC(=O)O)NC(=O)[C@H](C)NC(=O)[C@@H](N)Cc1cnc[nH]1)[C@@H](C)O)[C@@H](C)O)C(C)C)C(=O)N[C@@H](CCC(=O)O)C(=O)N[C@@H](Cc1ccccc1)C(=O)N[C@H](C(=O)N[C@@H](C)C(=O)N[C@@H](Cc1c[nH]c2ccccc12)C(=O)N[C@@H](CC(C)C)C(=O)N[C@H](C(=O)N[C@@H](CCCNC(=N)N)C(=O)NCC(=O)N[C@@H](CCCNC(=N)N)C(=O)NCC(=O)O)C(C)C)[C@@H](C)CC)C(=O)O,102
11,CN1CCN(CCCN2c3ccccc3Sc3ccc(S(=O)(=O)N(C)C)cc32)CC1,-2.89
12,CCOc1ccc(-n2c(C(C)N(Cc3cccnc3)C(=O)Cc3ccc(F)c(C(F)(F)F)c3)nc3ncccc3c2=O)cc1 (racemic),-3.08
13,O=C1c2cccc(O)c2C(=O)c2c(O)cccc21,55.5
14,c1ccc2c(Cc3c[nH]c4ccccc34)c[nH]c2c1,71.8
15,Nc1nc(NC[C@H]2CC[C@H](CNS(=O)(=O)c3cccc4ccccc34)CC2)nc2ccccc12,9.28
16,O=C(O)C1=CC(O)C(O)[C@H](O)C1 (some centres not stated),11.8
17,COC(=O)CC1CC(c2ccc(O)cc2)=NO1 (configuration not stated),96.7
18,O=C(O)/C=C/c1ccc(O)c(O)c1,-8.03
19,CS(=O)(=O)c1ccc(-c2cnc(NCc3ccco3)n3cnnc23)cc1,7.67
20,Cn1c([N+](=O)[O-])cnc1COC(N)=O,2.87
21,Cn1ncc(Cl)c1-c1cc(C(=O)N[C@H](CN)Cc2cccc(F)c2)sc1Cl,-7.69
22,COc1cccc(CCc2ccccc2OCC(CN(C)C)OC(=O)CCC(=O)O)c1 (configuration not stated),-7
23,O=C(Nc1ccc2[nH]ccc2c1)c1ccccc1,89.7
24,O=C(O)CCN(O)C(=O)CCCCCCCCC1CC1,37.2
25,N#Cc1ccc(N(Cc2ccc(Br)cc2)n2cnnc2)cc1,7.87

row,SMILES,inhibition [%]
1,O=C(O)c1cccnc1C(=O)O,-0.23
2,O=C1C[C@@H](c2ccccc2)Oc2cc(O)cc(O)c21,50.7
3,CCCCOc1ccc(C(=O)CCN2CCCCC2)cc1,4.77
4,O=C(O)c1cnn(-c2nc3cc(OC(F)(F)F)c(Cl)cc3[nH]2)c1,59.5
5,O=c1sn(-c2cccc3ccccc23)c(=O)n1Cc1ccccc1,83.4
6,NS(=O)(=O)c1cc2c(cc1Cl)NCNS2(=O)=O,-9.26
7,Nc1nc(N)c2nc(-c3ccccc3)c(N)nc2n1,19.4
8,COc1cc(C(=S)N2CCOCC2)cc(OC)c1OC,14.8
9,CC(O)C(N)C(=O)O (configuration not stated),8.96
10,Oc1ccc2ccccc2c1SSc1c(O)ccc2ccccc12,0.31
11,Cc1cc(O)c2c(c1)C(=O)c1cccc(O)c1C2=O,82.4
12,COc1ccc(F)c(F)c1C(=O)c1cnc(NC2CCN(S(C)(=O)=O)CC2)nc1N,-5.57
13,CCSc1ccc2c(c1)N(CCCN1CCN(C)CC1)c1ccccc1S2,70.4
14,COC(=O)[C@H](NC(=O)c1cc(-c2ccccc2)nc2ccccc12)c1ccccc1,30.8
15,C#CC1(O)CC[C@H]2[C@@H]3CCC4=CC(=O)CC[C@@H]4[C@H]3CC[C@@]21CC (some centres not stated),41
16,CC(=O)Nc1ccc(C(=O)Nc2ccccc2N)cc1,-0.35
17,COc1ccc(CC(=O)NC(N/C(=N/C#N)Nc2cccc3ncccc23)C(C)(C)C)cc1OC (configuration not stated),17.5
18,Clc1ccc(CCCOCCCN2CCCCC2)cc1,4.84
19,CCCc1nc2c(C)cc(-c3nc4ccccc4n3C)cc2n1Cc1ccc(-c2ccccc2C(=O)O)cc1,65
20,O=C1c2c(O)cc(O)cc2O[C@H](c2ccc(O)c(O)c2)[C@H]1O,10.8
21,O=C(O)CCCCCCCCC(=O)O,0.61
22,O=C(O)Cc1sc(-c2ccccc2)nc1-c1ccc(Cl)cc1,-4.01
23,Nc1c2c(nc3c1CCC3)CCCC2,13
24,CCc1nc(-c2cccc(C)c2)c(-c2ccnc(NC(=O)c3ccccc3)c2)s1,15.3
25,N=C(N)SCCc1ccc(OCc2ccc([N+](=O)[O-])cc2)cc1,9.62

row,SMILES,inhibition [%]
1,CCCn1c(=O)c2[nH]cnc2n(-c2ccc(Cl)cc2)c1=O,20.4
2,N[C@@H](Cc1ccc(B(O)O)cc1)C(=O)O,0.83
3,COc1cc(C(C)=O)ccc1O,8.46
4,O=C(/C=C/C=C/c1ccc2c(c1)OCO2)N1CCCCC1,115
5,CN1CCN(c2ccc(/C=C(\C#N)c3ccccc3Br)cc2)CC1,-8.48
6,O=C(Nc1cccc(Br)c1)c1cccc(S(=O)(=O)N2CCCCCC2)c1,12.5
7,Cc1cc(C)c2c(N)c(C(=O)NCc3ccc(Cl)cc3)sc2n1,16.5
8,CNC(=O)c1c(C)oc2cc(Oc3ncnc4cc(OC)c(OC)cc34)ccc12,-6.42
9,COc1cc2nc(C3CC3)nc(N3CCN(c4ccccc4OC)CC3)c2cc1OC,89.3
10,O=C(O)Cc1ccc(-c2ccccc2)cc1,10.6
11,Cc1nc(Nc2ncc(C(=O)Nc3c(C)cccc3Cl)s2)cc(N2CCN(CCO)CC2)n1,21.2
12,CCN(CC)CCCCN1c2ccccc2Oc2ccc(Cl)cc21,22.7
13,COc1cccc(CCc2ccccc2OCC[C@@H]2C[C@@H](O)CN2C)c1,12.1
14,O=C(NCC1CCCCN1)c1cc(OCC(F)(F)F)ccc1OCC(F)(F)F (configuration not stated),-2.24
15,CN1[C@@H]2CC[C@H]1C[C@@H](OC(=O)c1c[nH]c3ccccc13)C2.CN1[C@@H]2CC[C@H]1C[C@H](OC(=O)c1c[nH]c3ccccc13)C2,2.5
16,Nc1[nH]cnc2ncnc1-2,-1.89
17,O=C(Nc1ccc(Cl)cc1)Nc1cccc(-c2cccc(N3CCCC3)n2)c1,20.6
18,COc1ccc2cc3[n+](cc2c1OC)CCc1cc2c(cc1-3)OCO2,-6.81
19,CCCCC(=O)NCCc1c(Cc2ccccc2)[nH]c2ccccc12,-8.08
20,Cc1onc(-c2c(Cl)cccc2Cl)c1C(=O)N[C@@H]1C(=O)N([C@@H](C(=O)O)C(C)(C)C)[C@@H]1S,-9.26
21,CC(C)=CCC[C@](C)(O)[C@@H]1CC=C(C)CC1,18.6
22,O=C(Nc1c(Cl)cncc1Cl)c1ccc(OC(F)F)c(OCC2CC2)c1,-1.25
